Bioassay records from PubChem BioAssay.
Only some compounds are listed: those with a hit (about 19% of all), similar ones and a draw of the others.
TDP1 cell noCPT – qHTS for Inhibitors of human tyrosyl-DNA phosphodiesterase 1 (TDP1): qHTS in cells in absence of CPT; DT40 Tdp1-/- hTDP1 cells, no CPT, ATP luminescence, 48 h; Potency, µM (series often up to 46.2 µM), actives largely listed as inhibitors; hit rate 15% among 420,000; also: nearly all actives have a fitted effect of over 55% in size
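No-CPT arm: Tdp1-/-;hTDP1 DT40 cells (400/well) plus compounds, incubated ≥48 hr at 37 °C. Readout CellTiter-Glo luminescence.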
HT1080NT lethal – qHTS for induction of synthetic lethality in tumor cells producing 2HG: qHTS for the HT-1080-NT fibrosarcoma cell line. Potency, µM (doses to about 46.1 µM), hits mostly cytotoxic. AID 686970, 2013. hit rate 1.6% among 360,000. HT-1080-NT fibrosarcoma viability, CellTiter-Glo ATP luminescence, 48 h;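 also: NT is the 2HG producing partner of a matched IDH1 knockdown line; nearly all actives have a fitted effect of over 55% in size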
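Luminescent CellTiter-Glo readout after 48 hours of compound exposure at 37 degrees C defined viability of HT-1080-NT cells. Activity was normalized to DMSO wells and cell-free media wells; concentration-response curves were fitted and assigned curve classes.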
KB-V1 cytotox – qHTS assay for MDR1-selective chemotherapeutics: Primary screen using the drug-selected MDR subline cells KB-V1. KB-V1 MDR cells viability, CellTiter-Glo, 72 h. Potency, µM (titrated, usually from 46.1 µM), most hits filed as cytotoxic. hit rate 3.4% among 400,000. AID 1347076, 2019; also: nearly all actives have a fitted effect of over 60% in size
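KB-V1, DMEM (no phenol red) + 10% FBS; cpd pin-transferred, titration series; 72 h, 37 degrees C; CellTiter-Glo, luminescence. Data normalized, curve-fit.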
KB-3-1 cytotox – qHTS assay for MDR1-selective chemotherapeutics: Primary screen using the parental adenocarcinoma cell KB-3-1; Potency, µM (top dose mostly 46.1 µM), most hits filed as cytotoxic; KB-3-1 viability, CellTiter-Glo ATP luminescence, 72 h; AID 1347075, 2019; hit rate 1.4% among 400,000; also: nearly all actives have a fitted effect of over 60% in size
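72 h, 37 °C compound treatment of KB-3-1 parental cells; CellTiter-Glo added, 10 min, luminescence read. Data corrected against DMSO-only plates and normalized before curve fitting.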
HT1080 IDH1KD tx – qHTS for induction of synthetic lethality in tumor cells producing 2HG: qHTS for the HT-1080-IDH1KD cell line. HT-1080 IDH1 knockdown viability, ATP luminescence, 48 h. Potency, µM (series often up to 46.1 µM), usual class: cytotoxic. hit rate 2% among 360,000. AID 686971, 2013
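IDH1KD HT-1080 cells, 750/well, RPMI + 5% FBS; compound pinned after 2 h settling; 48 h, 37 °C; CellTiter-Glo luminescence; % activity normalised to DMSO and no-cell wells; curves fitted, classed by r2 and efficacy.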
TDP1 cell CPT – qHTS for Inhibitors of human tyrosyl-DNA phosphodiesterase 1 (TDP1): qHTS in cells in presence of CPT; AID 686979, 2013; chicken DT40 Tdp1-/-;hTDP1 cells + 20 nM CPT, ATP luminescence, 48 h; Potency, µM (titrated, usually from 46.2 µM), hits mostly inhibitors; hit rate 12% among 420,000; also: nearly all actives have a fitted effect of over 55% in size
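Chicken DT40 Tdp1-/- cells stably complemented with human TDP1 were seeded at 400 cells/well in medium containing 20 nM camptothecin, exposed to pin-transferred compounds, and grown at 37 °C for at least 48 hr. Viability was read as ATP luminescence.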
Hits are given with their value; – = inactive; ? = inconclusive; · = no result shown; [ ] = remark or other dose. Calls follow the shape of the dose curve; as a rule, active = well fitted curve in the direction sought with a large enough effect; inconclusive = small, poorly fitted or top-dose-only effect, or another doubt; inactive = no such curve, though single readings can be large; an effect the other way counts as inactive or inconclusive.

SMILES	TDP1 cell noCPT	HT1080NT lethal	KB-V1 cytotox	KB-3-1 cytotox	HT1080 IDH1KD tx	TDP1 cell CPT
O=C(NCC(c1ccco1)N1CCN(c2ccccc2F)CC1)C(=O)NC1CCCC1 (configuration not stated)	9.2µM	–	?	–	–	?
Cc1cnc(SCc2ccccn2)nc1C1CCCN(C(=O)c2noc3c2CCCC3)C1 (configuration not stated)	15µM	·	·	·	·	10µM
COc1ccc(/C=C/C(=O)NCCSCc2ccco2)cc1	?	–	–	–	–	–
CCN(CC)c1ccc(/C=C/c2cc(-c3ccccc3)c3ccccc3n2)cc1	26µM	–	–	–	–	–
Cc1ccc(CNC(=O)c2cc3sccc3n2Cc2ccc(Cl)cc2)cc1	?	·	–	–	·	?
CCCOc1ccccc1N/C(=N/c1nc(C)cc(C)n1)NC(=O)COc1ccc(OC)cc1	16µM	–	–	–	–	21µM
O=C(Nc1ccc(-n2nncc2-c2ccco2)cc1)c1ccc(F)cc1	?	–	16.4µM	–	–	?
CCOC(=O)N(C)c1c(CC)nc2c(OCCOc3ccccc3)cccn12	16µM	–	?	–	–	?
Nc1ccc(S(=O)(=O)N2CCOCCOCCOCCOCCOCC2)cc1	–	–	–	–	–	–
O=[N+]([O-])c1ccc(OCCO)c(P(=O)(c2ccccc2)c2ccccc2)c1	–	–	–	–	–	–
O=C(c1ccc(Cl)cc1)C1CCCN(Cc2cccn2-c2ccccn2)C1 (configuration not stated)	?	16µM	–	–	23µM	9.2µM
CC1(C)CC(Cc2ccc(C(=O)c3ccccc3)cc2)N(C(=O)OC(C)(C)C)N1 (configuration not stated)	4.11µM	–	–	–	–	6.51µM
Cc1cc(=O)oc2cc(NC(=O)c3ccccc3OC(F)F)ccc12	–	–	?	–	–	–
N#Cc1ccccc1S(=O)(=O)N1CCN(c2nc(-c3cccnc3)nc3ccccc23)CC1	?	–	–	–	–	?
CCOc1ccc(NC(=O)c2ccc3c(c2)nnn3C2CCCC2)cc1	?	·	–	–	·	–
CC(C)CCn1nc(C(=O)Nc2nc3c(s2)CCCC3)c2ccccc2c1=O	18µM	–	–	?	–	26µM
COc1ccc(NS(=O)(=O)c2ccc3oc(Nc4ccc5c(c4)OCCO5)nc3c2)cc1	15µM	?	–	–	–[9.24 µM]	?
c1ccc(CN2CCC(Nc3nc(-c4ccccc4)nc4ccccc34)CC2)cc1	?	·	?	?	·	–
NC(=O)c1cccc(-c2ccnc3c2CC(C(=O)Nc2ccccc2)O3)c1 (configuration not stated)	–	–	–	–	–	–
CCCCOc1ccc(S(=O)(=O)NC(=O)C2(C)CCN2C(=O)c2cccc(F)c2)cc1 (configuration not stated)	–	–	–	–	–	–
CCn1cc(Cl)c(C(=O)Nc2cccc(CN3CCOCC3)c2)n1	–	–	–	–	–	–
Cc1ccc2nc(SCC(=O)N3N=C(c4cccs4)CC3c3ccc(F)cc3)nc(=O)n2c1 (configuration not stated)	?	–	–	–	–	–
COc1ccc(NC(=O)NC(C)c2ccc3c(c2)OCO3)c(OC)c1 (configuration not stated)	–	–	–	–	–	–
O=C1[C@H]2CCCC[C@H]2C(=O)N1CCCCN1CCN(c2nsc3ccccc23)CC1	13µM	23.1µM	–	?	?	21.1µM
COc1ccccc1CNC(=O)c1cc2cccc3c2n1CC(C)S3 (configuration not stated)	23µM	·	–	?	·	21µM
